Screening results as filed in PubChem BioAssay.
Tgondii IFNg: inhibitors of Toxoplasma gondii growth with IFN-gamma. 69,000 compounds, 3.8% hits. activity change, negative = inhibition, % (concentration not given with the values). Toxoplasma gondii growth in IFN-gamma-treated host cells; hits give low values; in the data active means activity change below about -70%, passing the limit was not always enough;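 further: host cells are HeLa cells infected with Toxoplasma gondii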
An asterisk follows results filed as active; i = inactive; ! = a repeat was not active. The full list was thinned out, with hits kept by preference.

SMILES | Tgondii IFNg
Cc1cc(Br)ccc1NC(=O)Cn1ncc2c(N3CCC(C)CC3)ncnc21 | -48
FC1(F)CCN(CC2CC2)CC12CCN(c1cnccn1)C2 (stereo not given) | -10
COc1ccc(CNC(=O)c2nc(Nc3ccc(C)cc3)c3ccccc3n2)cc1 | -29
COc1ccc(N(Cc2nc(-c3cccc(C)c3)oc2C)S(=O)(=O)c2ccc(OC)cc2)cc1 | 16
Cc1nc(N)sc1-c1ccnc(Nc2ccc(N3CCOCC3)cc2)n1 | -79*
Cc1cc(C)n(CC(C)C(=O)NC(Cc2cccs2)c2nccs2)n1 (stereo not given) | 70
COc1ccc(NC(=O)C(=O)NCCc2sc(-c3ccc(Cl)cc3)nc2C)cc1OC | 161
CCSc1nnc(NC(=O)CCc2ccc(C)o2)s1 | 19
CCN(Cc1nc(C)no1)C(=O)c1ccc(CNc2ccc(C)cc2)cc1 | 11
O=C(c1cc2cccnc2n(Cc2ccccc2F)c1=O)N1CCN(c2ccccc2F)CC1 | 36
Cc1c(C(=O)CSc2ccc(Cl)cc2)sc2ccc(Cl)cc12 | -57
Cc1ccc(-c2cc(C(F)(F)F)nn2-c2nc(-c3ccccc3)cs2)cc1 | -42
Cc1ccc(C2(CNC(=O)CN3C(=O)NC4C3N(C)C(=O)N4C)CCOCC2)cc1 (stereo not given) | -19
Cc1cccc2cc(C#N)c(SCC(=O)N3CCCc4ccccc43)nc12 | -38
CCNC(=O)c1cccc(-c2ccc(OC)c(OC)c2OC)c1 | 13
O=C(Nc1ccc(Cl)cc1)c1c[nH]n2c(=O)cc(CSc3ccccn3)nc12 | -5
CCCCCOc1ccc(C(=O)c2ccccc2)cc1 | -11
Cc1ccnc(CC(C)N(C)C(=O)c2ccc3nccn3c2)c1 (stereo not given) | -1
O=S(=O)(Nc1ccccc1N1CCOCC1)c1cccc2nonc12 | -45
COc1ccc(-c2nc3c(s2)CN(S(=O)(=O)c2ccc(C(C)C)cc2)CC3)cc1 | -16
CN(C)C(=O)[C@H]1C[C@@H]2CCN(S(C)(=O)=O)C[C@H]2O1 | -2
CCCCOc1ccc(C(=O)NCCc2csc(-c3cccc(F)c3)n2)cc1 | -81*
COc1ccc2c(c1)NC1(CCN(C(=O)NCCC(C)C)CC1)c1cccn1-2 | 143
CCc1ccc(NC(=O)N2CCC3(CC2)Nc2cc(OC)ccc2-n2cccc23)cc1 | 225
CSc1ccc2c(c1)C(N1CCN(C)CC1)Cc1ccccc1S2 (stereo not given) | -77*
SMILES | Tgondii IFNg
CCN1CCN(C)C2(CCN(Cc3nccs3)CC2)C1=O | 95
Cc1nc(-c2cccc(F)c2)sc1CCNC(=O)c1ccccc1F | 36
CNC(=O)c1ccc(CN2CCCC(CCc3ccccc3C)C2)cc1 (stereo not given) | -7
C1CCC2(CC1)CCNCC2 | 10
O=C(CN1CCC(Oc2ccccc2F)CC1)Nc1ccc2ncccc2c1 | 0
COc1ccc(C(=O)NC(Nc2ccc(S(N)(=O)=O)cc2)C(=O)c2ccccc2)cc1 (stereo not given) | 17
COc1cc2ncnc(Nc3cccc(Cl)c3)c2cc1OC | -70
CCn1c(CC2CCN(c3nc(OC)cc(OC)n3)CC2)nn(C)c1=O | 81
Cc1ccc(Cl)cc1NC(=O)COc1ccccc1Br | -83*
CC1CCCCN1CCNC(=O)c1nc(-c2ccc(Cl)cc2)n2c1CCCCC2 (stereo not given) | 6
Cc1nc(-c2cccc(F)c2)sc1CCNC(=O)c1ccc(C(F)(F)F)cc1 | -90*
Cc1cc(C)n(-c2ccc(C(=O)Nc3nnc(CCc4ccccc4)s3)cc2)n1 | -26
Cc1nc(-c2cccc(F)c2)sc1CCNC(=O)c1ccc(Br)cc1 | -50
C[C@@H](NCCc1ccc(O)cc1)[C@@H](O)c1ccc(O)cc1 | -61
O=S1(=O)CCN(Cc2ccc(NS(=O)(=O)c3ccc(Cl)cc3)cc2)CC1 | -92*
c1cc(-c2ccc(-c3ncnc4ccsc34)cc2)[nH]n1 | -82*
CCS(=O)(=O)N1CCC2(Cc3ccccc3NC2=O)C1 (stereo not given) | 42
Cc1ccc(C2c3[nH]c4ccccc4c3CCN2C(=O)CCc2ccccc2)cc1 (stereo not given) | -80*
Cc1cnc(NC(=O)C2CC(=O)N(c3ccc(OC(C)C)cc3)C2)s1 (stereo not given) | -7
N#Cc1c(N)nc(Sc2ccc(Cl)cc2)c(C#N)c1-c1ccccc1 | -92*
COc1ccc(-c2nc(Nc3ccc(C)cc3)c3ccccc3n2)cc1 | -43
CC(=O)N1CCOCC12CCN(Cc1csc(C)n1)CC2 | 2
Cc1nccn1Cc1cccc(C(=O)N(Cc2ccncc2)C2CCCCC2)c1 | 5
c1ccc(-c2nnc(-c3csc(-c4cccnc4)n3)o2)cc1 | 303
O=C(NCC(c1cccnc1)c1c[nH]c2ccccc12)Nc1cccc(Br)c1 (stereo not given) | 191
SMILES | Tgondii IFNg
Cc1ccsc1C(=O)N1Cc2ncn(C)c2C(COCC2CC2)C1 (stereo not given) | 61
COc1ccc(-c2nn(-c3ccccc3)cc2C(=O)Nc2ccc(F)cc2)cc1 | -51
Cn1nccc1C(=O)N1CCc2c([nH]c3ccccc23)C1c1ccc(Cl)cc1 (stereo not given) | -115*
O=C(CN1C(=O)CCc2cc(Br)ccc21)NCc1ccco1 | 7
NC(=O)C1(CCCc2cnccn2)CCCN1 (stereo not given) | 23
COc1cc(Cl)cc2cc(C(=O)N3CCC(O)(CN(C)C)C3)oc12 (stereo not given) | -6
COC(=O)c1c(NCc2ccc(F)cc2F)c2cccc(Cl)c2[nH]c1=O | -76*
O=C(Nc1nnc(CCc2ccccc2)s1)c1cnc(-c2ccc(Cl)cc2)nc1 | -6
COCCN1CCC(Cn2ccnc2-c2nccn2C)C1 (stereo not given) | 2
COc1cc2oc(-c3ccc(O)cc3)cc(=O)c2c(OC)c1O | -82*
COc1ccc(CN2CCC3(CC2)CCN(c2cnn(C)c2)C3=O)cc1 | -1
CC(=O)Nc1ncc(S(=O)(=O)NCC2(c3ccccc3F)CCOCC2)s1 | 2
CCc1ccc(Nc2nc(-c3ccc(OC)cc3)nc3ccccc23)cc1 | -20
COc1ccccc1CNC(=O)CN1CCC(O)(c2ccccc2C)C1 (stereo not given) | 4
Cc1ccc(-c2nc(CNS(=O)(=O)c3ccc(C(C)C)cc3)c(C)o2)cc1 | -105*
CC(C)c1ccc(Nc2ncc(C(=O)OCc3ccco3)c(C(F)(F)F)n2)cc1 | 35
Cc1ccc(CNC(=O)N2CCC3(CC2)NC(=O)c2ccc(F)cc2N3C)cc1 | -17
CCOC(=O)c1cnc2c(-c3ccccc3)c(C(F)(F)F)sc2c1N1CCOCC1 | -93*
CN(C)C(=O)N1CCC2(CC1)CC(CC(=O)NC1CC1)c1ccccc1O2 (stereo not given) | -45
CO[C@H]1CN(C)C(=O)c2cc(NC(=O)Nc3c(C)noc3C)ccc2OC[C@H](C)NC[C@H]1C | -1
COc1ccc(OC)c(CNc2nc(-c3ccc(Cl)cc3)nc3ccccc23)c1 | -33
CN(C)C(=O)N1CCC2(Cc3ccccc3NC2=O)C1 (stereo not given) | 5
O=C(NC1CCN(Cc2ccccc2)CC1)c1csc(-c2ccc(N3CCCC3)nc2)n1 | -85*
CC1Oc2ccc(NC(=O)Cc3nnn(C(C)C)n3)cc2NC1=O (stereo not given) | 9
CCOc1ccc(S(=O)(=O)N2CCC3(CC2)c2cccn2-c2ccc(C)cc2N3CC)cc1 | -92*
